Measurements from PubChem BioAssay (Tox21).
Inconclusive results are not listed. Activity calls are given as the source filed them. Unless noted, calls follow the shape of the full dose curve.

Columns and labels:
[1] = Nuclear factor erythroid 2-related factor 2/antioxidant responsive element (Nrf2/ARE) small molecule agonists: qHTS cell viability counter screen in human keratinocytes (AID 1919968; active = well fitted curve in the direction sought with a large enough effect in the repeat runs; an effect the other way counts as inactive or inconclusive; also: nearly all actives have a fitted effect of over 55% in size)
Outline: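 Stably transfected HaCaT (KeratinoSens), 1,500/well. Test agents in DMSO were applied for 23 h, 37 C/5% CO2. CellTiter-Fluor was incubated 1 h before the fluorescence read.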

[2] = Nuclear factor erythroid 2-related factor 2/antioxidant responsive element (Nrf2/ARE) small molecule agonists: luciferase reporter gene qHTS assay in human keratinocytes (AID 1919969); also: nearly all actives have a fitted effect of over 35% in size
[3] = target: Gonadotropin-releasing hormone receptor (Homo sapiens) (UniProt P30968); assay: Human gonadotropin-releasing hormone receptor (GnRHR) small molecule agonists, calcium flux assay in GnRHR-HEK293 cells (AID 1920063); also: nearly all actives have a fitted effect of over 35% in size
Chain of Gonadotropin-releasing hormone receptor (Homo sapiens) (P30968 whole entry, looked up): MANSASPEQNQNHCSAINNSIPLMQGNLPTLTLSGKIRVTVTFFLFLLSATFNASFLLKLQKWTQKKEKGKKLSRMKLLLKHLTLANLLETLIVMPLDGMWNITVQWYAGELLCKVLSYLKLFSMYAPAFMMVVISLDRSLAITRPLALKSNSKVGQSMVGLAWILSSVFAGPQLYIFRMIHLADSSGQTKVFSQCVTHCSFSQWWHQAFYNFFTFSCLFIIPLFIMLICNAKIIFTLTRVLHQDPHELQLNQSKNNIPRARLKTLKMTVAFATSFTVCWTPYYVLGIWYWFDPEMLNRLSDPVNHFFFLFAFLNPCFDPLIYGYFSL
Outline: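 Stable human GnRHR HEK293 line. 18 h plating, then calcium dye for 1 h at 37 C. Agonist-mode compound addition from DMSO stocks; fluorescence monitored 3 min.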

[4] = target: KiSS-1 receptor (Homo sapiens) (UniProt Q969F8); assay: Human kisspeptin (KISS1R) small molecule agonists, calcium flux assay in KISS1R-HEK293 cells (AID 1920064; active = well fitted curve in the direction sought with a large enough effect in the repeat runs; an effect the other way counts as inactive or inconclusive)
Chain of KiSS-1 receptor (Homo sapiens) (Q969F8 whole entry, looked up): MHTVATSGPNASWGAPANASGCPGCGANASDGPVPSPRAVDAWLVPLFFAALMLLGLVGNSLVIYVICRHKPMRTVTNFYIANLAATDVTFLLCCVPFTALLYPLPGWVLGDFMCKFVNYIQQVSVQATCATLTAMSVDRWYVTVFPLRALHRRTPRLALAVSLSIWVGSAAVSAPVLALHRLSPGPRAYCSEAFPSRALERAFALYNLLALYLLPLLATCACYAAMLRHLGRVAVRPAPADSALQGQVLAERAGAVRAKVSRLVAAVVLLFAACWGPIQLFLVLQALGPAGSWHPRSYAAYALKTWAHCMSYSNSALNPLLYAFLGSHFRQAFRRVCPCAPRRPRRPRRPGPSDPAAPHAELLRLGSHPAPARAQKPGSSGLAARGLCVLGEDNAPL
Outline: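 After overnight (18 h) culture at 37 C/5% CO2, human KISS1R-HEK293 cells received calcium dye for 1 h, then test compound; emission at 540 nm (excitation 480 nm) was tracked for 3 min.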

[5] = G protein-coupled receptor (GPCR) small molecule agonists, calcium flux assay: HEK293 wild type cell line counter screen (AID 1920065)
Outline: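 Following 18 h incubation at 37 C/5% CO2, plates got calcium dye for 1 h; compounds, ATP or DMSO were then pinned in and fluorescence followed kinetically (480/540 nm).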

[6] = p53 small molecule agonists, cell-based qHTS assay with human liver microsomes (AID 1963577)
Outline: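 Fluorescence of the beta-lactamase reporter in p53RE-bla cells, detected with LiveBLAzer substrate (2 h, room temperature, dark), served as the read-out after 16 h compound exposure at 37 C with human liver microsomes and NADPH, each 0.5 mg/mL final.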

[7] = p53 small molecule agonists, cell-based qHTS assay with rat liver microsomes (AID 1963578)
Outline: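 Cells carrying a p53 response element–beta-lactamase reporter were plated and rested 5 h, then dosed with compound in DMSO plus rat liver microsomes and NADPH, each at 0.5 mg/mL final. After 16 h at 37 C, LiveBLAzer substrate was added for 2 h.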

[8] = p53 small molecule agonists, cell-based qHTS assay with rat liver microsomes: qHTS cell viability counter screen (AID 1963580); also: nearly all actives have a fitted effect of over 45% in size
Outline: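 Cytotoxicity counter screen: intracellular ATP measured by CellTiter-Glo luminescence in the same wells as the beta-lactamase reporter read, on HCT-116 p53RE-bla cells exposed 16 h at 37 C to compounds with rat liver microsomes and NADPH, each 0.5 mg/mL final.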

[9] = p53 small molecule agonists, cell-based qHTS assay: qHTS cell viability counter screen (AID 1963581); also: nearly all actives have a fitted effect of over 45% in size
Outline: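 qHTS counter screen: 16 h compound exposure at 37 C of p53RE-bla HCT-116 cells (4,000 per well, seeded 5 h prior), cell viability by ATP luminescence.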

[10] = target: 5-hydroxytryptamine receptor 2A (Homo sapiens) (UniProt P28223); assay: 5-hydroxytryptamine receptor 2A (HTR2A) small molecule antagonists, cell-based qHTS assay (AID 1963586); also: nearly all actives have a fitted effect of over 45% in size
Chain of 5-hydroxytryptamine receptor 2A (Homo sapiens) (P28223 whole entry, looked up): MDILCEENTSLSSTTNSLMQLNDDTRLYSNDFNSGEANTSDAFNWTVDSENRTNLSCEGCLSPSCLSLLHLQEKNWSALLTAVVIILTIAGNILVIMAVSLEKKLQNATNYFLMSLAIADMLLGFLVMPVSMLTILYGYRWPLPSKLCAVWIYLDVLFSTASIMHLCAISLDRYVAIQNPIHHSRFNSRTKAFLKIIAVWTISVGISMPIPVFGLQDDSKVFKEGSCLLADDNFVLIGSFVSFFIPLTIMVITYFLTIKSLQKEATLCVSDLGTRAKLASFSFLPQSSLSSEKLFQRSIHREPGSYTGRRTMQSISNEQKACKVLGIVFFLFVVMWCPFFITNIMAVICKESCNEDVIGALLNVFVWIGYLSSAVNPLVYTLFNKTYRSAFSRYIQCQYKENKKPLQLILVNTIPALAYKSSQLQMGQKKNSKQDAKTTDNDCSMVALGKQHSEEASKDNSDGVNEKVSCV
Outline: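 CHO cells stably expressing human HTR2A were plated for 18 h at 37 C, then loaded with calcium dye for 1 h. Compounds were preincubated 5 min at room temperature before DOI (4 nM solution) was added. Kinetic fluorescence was read for 3 min.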

[11] = target: 5-hydroxytryptamine receptor 2A (Homo sapiens) (UniProt P28223); assay: 5-hydroxytryptamine receptor 2A (HTR2A) small molecule agonists, cell-based qHTS assay (AID 1963587); also: nearly all actives have a fitted effect of over 30% in size
Outline: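 CHO cells stably expressing human HTR2A, plated 18 h, loaded with calcium dye 1 h at 37 C. Agonist mode: compounds added and intracellular calcium fluorescence recorded kinetically for 2 min at 1 sec intervals.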

[12] = cAMP Responsive Elements (CRE) small molecule antagonists, cell-based qHTS assay (AID 1963591; active = well fitted inhibition curve with a large enough effect in the signal ratio in the repeat runs, not every such curve was filed as active; the % refers to the signal ratio)
Outline: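 Reporter line CRE-bla HEK 293T in dialyzed-FBS DMEM; cells preincubated 18 h, treated 3 h with compound plus NKH477 (0.25 uM final); LiveBLAzer FRET, 2 h RT.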

[13] = target: Beta-2 adrenergic receptor (Homo sapiens) (UniProt P07550); assay: Adrenergic beta2 receptor (ADRB2) small molecule antagonists, cell-based qHTS assay (AID 1963592); also: series mostly up to about 92 µM; nearly all actives have a fitted effect of over 50% in size
Chain of Beta-2 adrenergic receptor (Homo sapiens) (P07550 whole entry, looked up): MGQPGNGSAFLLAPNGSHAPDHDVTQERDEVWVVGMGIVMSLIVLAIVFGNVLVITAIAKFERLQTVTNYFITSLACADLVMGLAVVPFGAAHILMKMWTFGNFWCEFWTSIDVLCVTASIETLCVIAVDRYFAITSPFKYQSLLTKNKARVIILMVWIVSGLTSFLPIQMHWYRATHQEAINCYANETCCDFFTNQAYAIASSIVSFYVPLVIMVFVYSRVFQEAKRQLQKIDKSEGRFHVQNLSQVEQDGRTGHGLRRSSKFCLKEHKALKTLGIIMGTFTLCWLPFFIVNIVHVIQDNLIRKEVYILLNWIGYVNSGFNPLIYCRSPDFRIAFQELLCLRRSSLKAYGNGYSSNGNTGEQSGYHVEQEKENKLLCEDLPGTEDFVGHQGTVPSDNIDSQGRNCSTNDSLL
Outline: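 Assay format: CHO-ADRB2 cells, 18-20hr seeding at 37C/5% CO2, then compound plus 1nM isoproterenol agonist mix for 0.5hr RT. Homogeneous time-resolved fluorescence cAMP detection after 1hr, expressed as 665/615 nm ratio.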

[14] = target: Beta-2 adrenergic receptor (Homo sapiens) (UniProt P07550); assay: Adrenergic beta2 receptor (ADRB2) small molecule agonists, cell-based qHTS assay (AID 1963593);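 also: CHO cells stably overexpressing human ADRB2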
Outline: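 CHO cells stably over-expressing ADRB2 were plated overnight at 37C, then dosed with compounds plus a stimulation mix containing 100uM IBMX and 25uM Ro-20-1724 for 0.5hr at room temperature. cAMP was measured by HTRF competition, 1hr.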

[15] = target: D(2) dopamine receptor (Homo sapiens) (UniProt P14416); assay: Dopamine D2 receptor (DRD2) small molecule antagonists, cell-based qHTS assay (AID 1963595; active = well fitted inhibition curve with a large enough effect in the signal ratio in the repeat runs, with a control signal flat; the % refers to the signal ratio)
Chain of D(2) dopamine receptor (Homo sapiens) (P14416 whole entry, looked up): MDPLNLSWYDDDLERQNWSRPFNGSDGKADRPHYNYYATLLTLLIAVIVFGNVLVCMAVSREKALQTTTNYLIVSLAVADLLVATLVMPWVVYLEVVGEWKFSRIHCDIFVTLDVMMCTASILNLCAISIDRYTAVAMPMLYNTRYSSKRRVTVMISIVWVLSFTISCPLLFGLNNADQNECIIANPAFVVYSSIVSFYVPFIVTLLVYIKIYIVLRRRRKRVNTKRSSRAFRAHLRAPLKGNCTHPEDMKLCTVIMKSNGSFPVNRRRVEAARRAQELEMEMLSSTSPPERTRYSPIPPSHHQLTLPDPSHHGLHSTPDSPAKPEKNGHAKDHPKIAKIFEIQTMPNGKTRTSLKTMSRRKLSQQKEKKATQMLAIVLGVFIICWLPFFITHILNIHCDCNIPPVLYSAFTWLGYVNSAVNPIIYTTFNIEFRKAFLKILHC
Outline: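 HEK293 cells stably expressing DRD2, preincubated with 0.1 mM Ro20-1724 and compounds 10 min, were stimulated with 200 nM NKH477 plus 12 nM quinpirole for 30 min at room temperature; cAMP measured by HTRF (665/620 nm).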

[16] = p53 small molecule agonists, cell-based qHTS assay with human liver microsomes: qHTS cell viability counter screen (AID 1963579); also: nearly all actives have a fitted effect of over 45% in size
Outline: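 Cytotoxicity counter screen: p53RE-bla, 4,000 cells/well; 5 h settle, 37 C/5% CO2; cpd + HLM 0.5 mg/mL + NADPH 0.5 mg/mL (final); 16 h, 37 C; CellTiter-Glo, 30 min RT, luminescence.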

[17] = p53 small molecule agonists, cell-based qHTS assay (AID 1963582; active = well fitted activation curve with a large enough effect in the signal ratio in the repeat runs, not every such curve was filed as active; the % refers to the signal ratio)
Outline: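 Measured: fluorescence from cleaved LiveBLAzer substrate. System: p53RE-bla cells, 16 h compound treatment at 37 C, 2 h substrate step at room temperature.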

[18] = target: Muscarinic acetylcholine receptor M1 (Homo sapiens) (UniProt P11229); assay: Cholinergic receptor muscarinic 1 (CHRM1) small molecule antagonists, cell-based qHTS assay (AID 1963588); also: nearly all actives have a fitted effect of over 40% in size
Chain of Muscarinic acetylcholine receptor M1 (Homo sapiens) (P11229 whole entry, looked up): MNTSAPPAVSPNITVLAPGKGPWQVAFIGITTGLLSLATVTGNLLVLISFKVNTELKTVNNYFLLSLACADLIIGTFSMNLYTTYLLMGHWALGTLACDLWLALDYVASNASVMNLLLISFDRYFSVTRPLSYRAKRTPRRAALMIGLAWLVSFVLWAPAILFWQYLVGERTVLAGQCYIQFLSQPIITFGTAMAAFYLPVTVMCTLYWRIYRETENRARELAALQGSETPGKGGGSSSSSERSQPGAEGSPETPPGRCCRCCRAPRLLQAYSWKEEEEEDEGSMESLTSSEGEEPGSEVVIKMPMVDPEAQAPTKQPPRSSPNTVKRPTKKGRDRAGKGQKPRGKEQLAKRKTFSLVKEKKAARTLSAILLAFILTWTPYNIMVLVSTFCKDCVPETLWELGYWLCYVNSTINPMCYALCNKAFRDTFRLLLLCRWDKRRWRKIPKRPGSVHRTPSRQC
Outline: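 Compounds were tested at 15 concentrations in three independent runs. Dye-loaded CHRM1-CHO cells were exposed 5 min at room temperature before stimulation by acetylcholine added at 50nM. Intracellular calcium was read kinetically on FDSS for 3 min.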

[19] = cAMP Responsive Elements (CRE) small molecule agonists, cell-based qHTS assay (AID 1963590)
Outline: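 Test agents in DMSO were incubated 3 h at 37 C/5% CO2 with CRE-bla HEK 293T cells seeded 18 h earlier; LiveBLAzer B/G FRET substrate was added and read after 2 h at room temperature.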

[20] = target: D(2) dopamine receptor (Homo sapiens) (UniProt P14416); assay: Dopamine D2 receptor (DRD2) small molecule agonists, cell-based qHTS assay (AID 1963594); also: nearly all actives have a fitted effect of over 35% in size
Outline: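 HEK293 cells stably expressing human DRD2, pre-treated with PDE inhibitor Ro20-1724 (0.1 mM final) and compound 10 min at room temperature, then stimulated with NKH477 (200nM […]) for 30 min. cAMP read by HTRF (665/620 nm).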

Measured: Potency

Cc1ncc([N+](=O)[O-])n1C
not listed: [16] | [17] | [18] | [19] | [20]
inactive: all other assays above

C=CC(C)(C)C
not listed: [7]
inactive: all other assays above

CCCOC(=O)NCCCN(C)C
not listed: [16]
inactive: all other assays above

CN(C)C=O
not listed: [8] | [10] | [11] | [14] | [18]
inactive: all other assays above

OC[C@@H](O)[C@H](O)[C@H](O)[C@@H](O)CO
not listed: [8] | [10] | [11] | [18]
inactive: all other assays above

Cc1ccc(C(C)C)c(O)c1
not listed: [14] | [16]
inactive: all other assays above

CCOc1ccc(NC(=O)CC(C)O)cc1 (centres undefined)
not listed: [8] | [9] | [17]
inactive: all other assays above
